Results from PubChem BioAssay (NCATS).
Results filed as inconclusive are left out. The source made the active and inactive calls. Calls come from the whole dose curve; as a rule, active = well fitted curve in the direction sought with a large enough effect; inconclusive = small, poorly fitted or top-dose-only effect, or another doubt; inactive = no such curve, though single readings can be large; an effect the other way counts as inactive or inconclusive.

Experiments:
[1] = qHTS to identify inhibitors of the type 1 interferon - major histocompatibility complex class I in skeletal muscle: primary screen against the NCATS Pharmaceutical Collection (AID 1347407);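 note: luminescence of HiBiT knocked into endogenous HLA-B as interferon-induced MHC class I level; % is set by controls: 0 for no effect and ±100 for the full control effect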
In short: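 A qHTS format is used: 8-point, 1:5 compound series with 46 uM top final concentration, applied alongside 4 ng/ml IFN-beta to HLA-B*08:01-HiBiT knock-in myoblasts. Luminescence is measured after 24 h treatment.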

[2] = molecular target: Protein phosphatase 1D (Homo sapiens) (UniProt O15297); assay: RapidFire Mass Spectrometry qHTS Assay for Modulators of WT P53-Induced Phosphatase 1 (WIP1) (AID 1347424);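 note: amount of dephosphorylated VEPPL-S-QETFS peptide product formed by WIP1; series mostly up to about 63 µM; plate controls were DMSO wells for no effect and GSK830371 inhibitor control at 10 µM for full effect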
In short: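 RapidFire mass spectrometry measured dephosphorylated peptide after 5 min room-temperature reaction of 2 uM VEPPL-pS-QETFS with 10 nM WIP1 (50 mM Tris-HCl pH 7.5, 30 mM MgCl2, 0.1 mM EGTA, BSA), following 1 hr compound preincubation; 1 uM isotope-labelled product standard.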

[3] = molecular target: Protein phosphatase 1D (Homo sapiens) (UniProt O15297); assay: Rhodamine-PBP qHTS Assay for Modulators of WT P53-Induced Phosphatase 1 (WIP1) (AID 1347425); note: % of control where 0% means no effect
In short: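 The read-out is the change in Rhodamine-PBP fluorescence (f1 - f0, ex 525/em 598 nm) as Pi is released, read each minute for 11 min. Final reaction: 5 nM WIP1, 10 uM phosphopeptide VEPPL-pS-QETFS, 10 uM Rh-PBP, 50 mM Tris-HCl pH 7.5, 30 mM MgCl2. Compound was preincubated with enzyme for 1 hour at room temperature.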

[4] = Primary qHTS for inhibitors of La Crosse Virus (LACV) - induced cell death in SH-SY5Y cells (AID 1508616);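 note: top concentration of the series differs between compounds; 0% = infected DMSO wells and 100% = uninfected DMSO wells; higher means more rescue of cells from virus-induced death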
In short: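 Rescue of virus-induced death was read as ATPLite luminescence after 6 days at 37C, scaled between DMSO wells with LACV and without virus. Cells were SH-SY5Y, 6000/well, infected at 0.01 MOI after compound addition.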

[5] = molecular target: Calcium and integrin-binding protein 1 (Homo sapiens) (UniProt Q99828); assay: Primary qHTS for Identification of Calcium Integrin Binding Protein 1 (CIB1) Competitor (AID 1508620);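 note: GST tagged CIB1 binding a fluorescein labelled alphaIIb integrin peptide tracer; top concentration of the series differs between compounds; % is set by controls: 0 for no effect and ±100 for the full control effect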
In short: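 CIB1-GST (1 uM final) and compound incubated 15 min at room temperature before adding FITC-alphaIIb peptide tracer (100 nM final). Competition for binding read by fluorescence polarization (ex 480, em 540) after another 15 min at room temperature.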

[6] = Counterscreen qHTS for small molecule stabilizers of the endoplasmic reticulum resident proteome: GLuc-NoTag assay (AID 1508627);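 note: SH-SY5Y cells given compound then 100 nM thapsigargin to empty ER calcium; series mostly up to about 76 µM; 0% = thapsigargin alone and -100% = DMSO vehicle control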
In short: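 Counterscreen line: SH-SY5Y-GLuc-NoTag cells, treated with compound 19 hr before a 4 hr, 100 nM thapsigargin calcium depletion. Secreted Gaussia luciferase in the medium was measured by luminescence after coelenterazine was added (0.07x final), with cells unlysed.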

Chain of Protein phosphatase 1D (Homo sapiens) (O15297 whole entry, looked up): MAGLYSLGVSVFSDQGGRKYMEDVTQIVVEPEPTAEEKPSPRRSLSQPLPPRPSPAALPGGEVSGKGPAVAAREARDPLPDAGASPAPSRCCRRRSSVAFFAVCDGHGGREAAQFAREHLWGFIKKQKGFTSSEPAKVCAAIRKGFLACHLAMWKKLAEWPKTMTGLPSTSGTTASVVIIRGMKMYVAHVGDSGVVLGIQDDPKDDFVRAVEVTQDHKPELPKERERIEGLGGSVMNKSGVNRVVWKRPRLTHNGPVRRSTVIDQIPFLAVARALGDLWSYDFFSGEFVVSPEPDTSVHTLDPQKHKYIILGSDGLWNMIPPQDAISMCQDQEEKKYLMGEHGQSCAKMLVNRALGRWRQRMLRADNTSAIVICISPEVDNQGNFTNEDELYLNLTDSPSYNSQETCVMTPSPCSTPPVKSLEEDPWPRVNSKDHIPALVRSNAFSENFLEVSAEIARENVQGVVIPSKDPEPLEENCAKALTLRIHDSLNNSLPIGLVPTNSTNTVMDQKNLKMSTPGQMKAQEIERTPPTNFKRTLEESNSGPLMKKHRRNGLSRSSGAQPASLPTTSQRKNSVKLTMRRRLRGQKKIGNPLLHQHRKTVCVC
Chain of Calcium and integrin-binding protein 1 (Homo sapiens) (Q99828 whole entry, looked up): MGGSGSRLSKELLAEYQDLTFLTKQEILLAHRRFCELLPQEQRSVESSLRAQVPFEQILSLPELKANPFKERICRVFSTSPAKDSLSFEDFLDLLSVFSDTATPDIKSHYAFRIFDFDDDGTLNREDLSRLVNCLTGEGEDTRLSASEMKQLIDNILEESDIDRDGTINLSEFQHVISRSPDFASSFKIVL

COc1cc(C(=O)NCCCCCC(=O)O)cc(OC)c1OC
inactive: outcome [1] | outcome [2] | outcome [3] | outcome [4] | outcome [5]

O=C(O)COC(=O)Cc1ccccc1Nc1c(Cl)cccc1Cl
inactive: outcome [1] | outcome [2] | outcome [3] | outcome [4] | outcome [5]

CN1C(=O)CC(c2ccccc2)C1=O (stereo not given)
inactive: outcome [1] | outcome [2] | outcome [3] | outcome [4] | outcome [5]

Cc1cccc(C(=O)O)c1O
inactive: outcome [1] | outcome [2] | outcome [3] | outcome [5]

O=C(NCN1CCOCC1)c1cnccn1
inactive: outcome [1] | outcome [2] | outcome [3] | outcome [4] | outcome [5]

NC(N)=NCCN1CCCCCCC1
inactive: activity change, negative = inhibition [1] -12.2% [at 0.727 µM] | activity change, negative = inhibition [2] 2.05% [at 0.505 µM] | activity change, negative = inhibition [3] 1.78% [at 0.575 µM] | activity change [4] -10.9% [at 0.0343 µM] | activity change, negative = inhibition [5] -2.06% [at 1.07 µM]

O=C(NCC(O)CO)c1c(I)c(C(=O)NCC(O)CO)c(I)c(N(CCO)C(=O)CO)c1I (stereo not given)
inactive: outcome [1] | outcome [2] | outcome [3] | outcome [4] | outcome [5]

CC(CSC(=O)c1ccccc1)C(=O)N1C[C@@H](Sc2ccccc2)C[C@H]1C(=O)O (stereo not given in full)
inactive: outcome [1] | outcome [2] | outcome [3] | outcome [4] | outcome [5]

CC(=O)Nc1cccc(O)c1
inactive: outcome [1] | outcome [2] | outcome [3] | outcome [4] | outcome [5]

CN/C(=C\[N+](=O)[O-])NCCSCc1csc(CN(C)C)n1
inactive: outcome [1] | outcome [2] | outcome [3] | outcome [4] | outcome [5]

CCc1nnc(NS(=O)(=O)c2ccc(N)cc2)s1
inactive: outcome [1] | outcome [2] | outcome [3] | outcome [4] | outcome [5]

CC(=O)[C@@]1(O)CC[C@H]2[C@@H]3C[C@H](C)C4=CC(=O)C=C[C@]4(C)[C@@]3(F)[C@@H](O)C[C@@]21C
inactive: outcome [1] | outcome [2] | outcome [3] | outcome [4] | outcome [5]

CCN[C@H]1CN(CCCOC)S(=O)(=O)c2sc(S(N)(=O)=O)cc21
inactive: outcome [1] | outcome [2] | outcome [3] | outcome [4] | outcome [5]

COC(=O)c1cccnc1
inactive: outcome [1] | outcome [2] | outcome [3] | outcome [4] | outcome [5]

NC(=O)c1ccc([N+](=O)[O-])cc1Cl
inactive: outcome [1] | outcome [2] | outcome [3] | outcome [4] | outcome [5]

CC(=O)OCC(COC(C)=O)OC(C)=O
inactive: outcome [1] | outcome [2] | outcome [3] | outcome [4] | outcome [5]

O=C(O)C(S)C(S)C(=O)O (stereo not given)
inactive: outcome [1] | outcome [2] | outcome [3] | outcome [4] | outcome [5]

Cc1ccc2c(c1)c1c3n2CCNC3CCC1 (stereo not given)
inactive: outcome [1] | outcome [2] | outcome [3] | outcome [4] | outcome [5] | outcome [6]

Cn1cc(C(=O)[C@@H]2CCc3nc[nH]c3C2)c2ccccc21
inactive: outcome [1] | outcome [2] | outcome [3] | outcome [4] | outcome [5] | outcome [6]

C[N+]1(C)CCCC(OC(=O)C(O)(c2ccccc2)c2ccccc2)C1 (stereo not given)
inactive: outcome [1] | outcome [2] | outcome [3] | outcome [5]

Cc1cccc(Nc2ccccc2C(=O)O)c1C
inactive: outcome [1] | outcome [2] | outcome [3] | outcome [5]

NC(=O)NC1NC(=O)NC1=O (stereo not given)
inactive: outcome [1] | outcome [2] | outcome [3] | outcome [5]

Cc1c(NC(C)C)c(=O)n(-c2ccccc2)n1C
inactive: outcome [1] | outcome [2] | outcome [3] | outcome [5]

CC[C@H](C)[C@H](N)C(=O)O
inactive: outcome [1] | outcome [2] | outcome [3] | outcome [5]

CC(C)(C)C(=O)OCOC(=O)[C@@H]1N2C(=O)[C@@H](NC(=O)[C@H](N)c3ccccc3)[C@H]2SC1(C)C
inactive: outcome [1] | outcome [2] | outcome [3] | outcome [5]

O=C(O)CCCCC1CCSS1 (stereo not given)
inactive: outcome [2] | outcome [3]

Cc1c(NC(=O)c2cccnc2)c(=O)n(-c2ccccc2)n1C
inactive: outcome [1] | outcome [2] | outcome [3] | outcome [5]

NS(=O)(=O)c1cc2c(cc1C(F)(F)F)NCNS2(=O)=O
inactive: outcome [1] | outcome [2] | outcome [3] | outcome [5]

O=C(c1ccccc1)C(O)c1ccccc1 (stereo not given)
inactive: outcome [2] | outcome [3] | outcome [4]

OC(CCN1CCCC1)(c1ccccc1)C1CCCCC1 (stereo not given)
inactive: outcome [1] | outcome [3] | outcome [4]

CC(CN(C)C)C(C)(O)Cc1ccc(Cl)cc1 (stereo not given)
inactive: outcome [1] | outcome [2] | outcome [3] | outcome [5]

O=C(O)c1cc(=O)c2ccccc2o1
inactive: outcome [1] | outcome [2] | outcome [3] | outcome [5]

C[C@]1(Cn2ccnn2)[C@H](C(=O)O)N2C(=O)C[C@H]2S1(=O)=O
inactive: outcome [1] | outcome [2] | outcome [3] | outcome [5]

O=C1c2ccccc2C(=O)C1c1ccc(Br)cc1
inactive: outcome [1] | outcome [4] | outcome [5]

O=C1c2ccccc2S(=O)(=O)N1CCCCN1CCN(c2ncccn2)CC1
inactive: outcome [1] | outcome [2] | outcome [3] | outcome [5]
